# Measured values: PubChem BioAssay (NCATS)
# Records with an inconclusive call do not appear. The source made the active and inactive calls. Unless noted, calls come from the whole dose curve; as a rule, active = well fitted inhibition curve with a large enough effect; inconclusive = small, poorly fitted or top-dose-only effect; inactive = flat fitted curve, though single readings scatter.
# Tests used:
# [1] = qHTS for identification of novel therapeutic agents for treatment of microphthalmiaassociated transcription factor (MiT) renal cell carcinoma (RCC) (AID 1963991); details: CellTiter-Glo, 48 h, stronger effect = lower value
# Method in brief: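 Three TFE3-fusion RCC lines (UOK109, UOK124, UOK145), 500 cells/well in complete medium, were treated with MIPE 4.0 compounds for 48 hours at 37 C. Viability was by CellTiter-Glo luminescence, normalized to DMSO (100%) and empty wells (0%); curves fitted over 11 concentrations.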
# [2] = qHTS profiling for inhibitors of Plasmodium falciparum proliferation (AID 504749); note: nearly all actives have a fitted effect of over 60% in size; note: potency is the fitted concentration of half-maximal effect;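 for activity, negative = inhibition: 0% = DMSO vehicle and full inhibition = artemisinin control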; details: P. falciparum in erythrocytes, SYBR Green DNA, 72 h
# Method in brief: (§1)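 In a 72 h erythrocytic culture (37 C, humidified, 5% CO2) at 2.5% hematocrit and 0.3% starting parasitemia, compounds were tested; SYBR Green I in detergent lysis buffer stained parasite DNA overnight.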
# 3D7 = assay: as above; details: P. falciparum in erythrocytes, SYBR Green DNA, 72 h; series mostly up to 28.7 µM
# Method in brief: as §1
# 7G8 = assay: as above; details: P. falciparum in erythrocytes, SYBR Green DNA, 72 h; series mostly up to 28.7 µM
# Method in brief: as §1
# AA1029 = assay: as above; details: P. falciparum in erythrocytes, SYBR Green DNA, 72 h; series mostly up to 28.7 µM
# Method in brief: as §1
# ATS189 = assay: as above; details: P. falciparum in erythrocytes, SYBR Green DNA, 72 h; series mostly up to 28.7 µM
# Method in brief: as §1
# ATS95 = assay: as above; details: P. falciparum in erythrocytes, SYBR Green DNA, 72 h; series mostly up to 28.7 µM
# Method in brief: as §1
# C2A = assay: as above; details: P. falciparum in erythrocytes, SYBR Green DNA, 72 h; series mostly up to 28.7 µM
# Method in brief: as §1
# CP185 = assay: as above; details: P. falciparum in erythrocytes, SYBR Green DNA, 72 h; series mostly up to 28.7 µM
# Method in brief: as §1
# CP191 = assay: as above; details: P. falciparum in erythrocytes, SYBR Green DNA, 72 h; series mostly up to 28.7 µM
# Method in brief: as §1
# CP201 = assay: as above; details: P. falciparum in erythrocytes, SYBR Green DNA, 72 h; series mostly up to 28.7 µM
# Method in brief: as §1
# [3] = qHTS drug screen for cell cycle checkpoint inhibitors in PARPi-resistant BRCA-mutant ovarian cancer cell lines. (AID 1963452; calls by dose curve); details: PEO1/OlaR viability, CellTiter-Glo luminescence, 96 h, stronger effect = lower value
# Method in brief: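 PEO1, PEO4 and PEO1/OlaR ovarian cancer cells, 600 per well, exposed 96 h at 37C to a dilution series. Viability read by CellTiter-Glo luminescence, normalized to DMSO and empty wells; activity summarized as Z-AUC.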
# AS120 = assay: qHTS profiling for inhibitors of Plasmodium falciparum proliferation (AID 504749); note: nearly all actives have a fitted effect of over 60% in size; note: potency is the fitted concentration of half-maximal effect;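 for activity, negative = inhibition: 0% = DMSO vehicle and full inhibition = artemisinin control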; details: P. falciparum in erythrocytes, SYBR Green DNA, 72 h; series mostly up to 28.7 µM
# Method in brief: as §1
# CP192 = assay: as above; details: P. falciparum in erythrocytes, SYBR Green DNA, 72 h; series mostly up to 28.7 µM
# Method in brief: as §1
# CP194 = assay: as above; details: P. falciparum in erythrocytes, SYBR Green DNA, 72 h; series mostly up to 28.7 µM
# Method in brief: as §1
# CP211 = assay: as above; details: P. falciparum in erythrocytes, SYBR Green DNA, 72 h; series mostly up to 28.7 µM
# Method in brief: as §1
# [4] = measured here: PEO1 parental Z-AUC
structure (smiles),measurement,setting,value
CN(C)C(=N)N=C(N)N,z-score,"[1]; TFE3-RCC UOK109 viability, measured here: UOK109 Z-AUC",0.797
same,z-score,"[1]; TFE3-RCC viability, measured here: UOK124 Z-AUC",1.58
same,z-score,"[1]; TFE3-RCC viability, measured here: UOK145 Z-AUC",0.981
same,"activity, negative = inhibition","[2]; at 12.8 µM (top of the series), parasite line A",11.7% (inactive)
same,"activity, negative = inhibition","[2]; at 12.8 µM (top of the series), parasite line B",23.8% (inactive)
same,Potency,3D7,inactive
same,Potency,7G8,inactive
same,Potency,AA1029,inactive
same,Potency,ATS189,inactive
same,Potency,ATS95,inactive
same,Potency,C2A,inactive
same,Potency,CP185,inactive
same,Potency,CP191,inactive
same,Potency,CP201,inactive
CC(C)(Oc1ccc(C2CC2(Cl)Cl)cc1)C(=O)O (stereo not given),Z-AUC,[3],-0.348 (inactive)
same,Z-AUC,[3]; [4],-0.606
same,Z-AUC,[3]; measured here: PEO4 Z-AUC,-0.292
same,"activity, negative = inhibition","[2]; at 28.7 µM (top of the series), parasite line A",-6.79% (inactive)
same,"activity, negative = inhibition","[2]; at 28.7 µM (top of the series), parasite line B",2.45% (inactive)
same,Potency,3D7,inactive
same,Potency,AA1029,inactive
same,Potency,AS120,inactive
same,Potency,ATS189,inactive
same,Potency,ATS95,inactive
same,Potency,C2A,inactive
same,Potency,CP185,inactive
same,Potency,CP191,inactive
same,Potency,CP192,inactive
same,Potency,CP194,inactive
same,Potency,CP201,inactive
same,Potency,CP211,inactive
CC1(CN2CCC(n3c(=O)[nH]c4ccccc43)CC2)OCc2ccccc2-n2cccc21 (stereo not given),Z-AUC,[3],1.14 (inactive)
same,Z-AUC,[3]; [4],0.846
same,Z-AUC,[3]; measured here: PEO4 Z-AUC,0.865
same,Potency,7G8,3.16 µM (active)
same,Potency,AS120,10 µM (active)
same,Potency,CP192,inactive
CC#C[C@]1(O)CC[C@H]2[C@@H]3CCC4=CC(=O)CCC4=C3[C@@H](c3ccc(N(C)C)cc3)C[C@@]21C,Z-AUC,[3],1.15 (inactive)
same,Z-AUC,[3]; [4],0.225
same,Z-AUC,[3]; measured here: PEO4 Z-AUC,0.142
same,Potency,[2]; parasite line A,8.91 µM (active)
same,Potency,[2]; parasite line B,8.91 µM (active)
same,Potency,3D7,8.91 µM (active)
same,Potency,7G8,2.82 µM (active)
same,Potency,AA1029,12.6 µM (active)
same,Potency,AS120,7.08 µM (active)
same,Potency,CP191,11.2 µM (active)
same,Potency,CP194,16.9 µM (active)
same,Potency,CP201,15.1 µM (active)
same,Potency,CP211,13.5 µM (active)
